# From PubChem BioAssay (NCATS)
# Values without a mark were called inactive. Results filed as inconclusive are left out. Active and inactive are the calls of the source. Unless noted, the call rests on the fitted dose curve; in most records, active means well fitted curve in either direction with a large enough effect (not every such curve was filed as active); inconclusive means small, poorly fitted or top-dose-only effect, or another doubt; inactive means flat fitted curve, though single readings scatter.
# Assays:
# [1] = biological target: Lysosomal acid glucosylceramidase (Homo sapiens) (UniProt P04062); test: Glucocerebrosidase-p2 (AID 348; in the data active means potency below about 10 µM; further: potency means the concentration at half of the fitted maximal effect); settings: purified GBA, blue fluorogenic substrate, 40 min
# Chain of Lysosomal acid glucosylceramidase (Homo sapiens) (P04062 whole entry, looked up): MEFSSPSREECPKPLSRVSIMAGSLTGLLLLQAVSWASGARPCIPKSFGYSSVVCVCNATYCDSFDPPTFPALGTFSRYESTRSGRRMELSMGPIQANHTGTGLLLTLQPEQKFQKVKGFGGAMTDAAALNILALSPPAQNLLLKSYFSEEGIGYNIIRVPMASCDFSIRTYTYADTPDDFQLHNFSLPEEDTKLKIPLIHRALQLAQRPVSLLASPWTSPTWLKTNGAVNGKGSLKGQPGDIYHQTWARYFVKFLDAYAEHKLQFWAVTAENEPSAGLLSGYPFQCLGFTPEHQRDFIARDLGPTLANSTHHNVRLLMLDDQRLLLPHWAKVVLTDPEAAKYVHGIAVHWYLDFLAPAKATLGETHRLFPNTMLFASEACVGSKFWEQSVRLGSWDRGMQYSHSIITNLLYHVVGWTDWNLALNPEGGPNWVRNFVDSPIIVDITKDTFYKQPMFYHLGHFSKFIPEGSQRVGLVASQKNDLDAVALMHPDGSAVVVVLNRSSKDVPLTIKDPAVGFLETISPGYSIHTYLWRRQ
# Procedure, shortened: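 Compounds titrated from 0.6 nM upwards against 0.2 nM enzyme in pH 5.9 citric acid/KH2PO4, taurocholate, tween-20; blue fluorogenic substrate 80 uM, 40 min room temperature, stopped and read Ex 365/Em 440 for AC50.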
# [2] = AP1 Signaling Pathway (AID 357); settings: ME-180 AP-1-bla reporter, EGF-induced, beta-lactamase ratio, 5 h; at 7.69 µM (top of the series) unless noted;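 further: ME-180 reporter cells stimulated with EGF at its EC50 level; on the % scale 0 is the no-effect control and ±100 the full control effect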
# Procedure, shortened: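 Modulation of EGF-driven AP-1 transcription was assessed with a beta-lactamase reporter in ME-180 cells. Compound and EC50 EGF were co-incubated 5 hours at 37 °C before 2.5-hour CCF4 loading at room temperature and dual-emission reading.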
# [3] = biological target: Cytochrome P450 1A2 (Homo sapiens) (UniProt P05177); test: p450-cyp1a2 (AID 410; calls by dose curve; further: potency means the concentration at half of the fitted maximal effect;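 on activity change, negative = inhibition: -100% = full effect of reference inhibitor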); settings: recombinant CYP1A2, luciferin-ME demethylation, luminescence; series mostly up to 11.4 µM
# Chain of Cytochrome P450 1A2 (Homo sapiens) (P05177 whole entry, looked up): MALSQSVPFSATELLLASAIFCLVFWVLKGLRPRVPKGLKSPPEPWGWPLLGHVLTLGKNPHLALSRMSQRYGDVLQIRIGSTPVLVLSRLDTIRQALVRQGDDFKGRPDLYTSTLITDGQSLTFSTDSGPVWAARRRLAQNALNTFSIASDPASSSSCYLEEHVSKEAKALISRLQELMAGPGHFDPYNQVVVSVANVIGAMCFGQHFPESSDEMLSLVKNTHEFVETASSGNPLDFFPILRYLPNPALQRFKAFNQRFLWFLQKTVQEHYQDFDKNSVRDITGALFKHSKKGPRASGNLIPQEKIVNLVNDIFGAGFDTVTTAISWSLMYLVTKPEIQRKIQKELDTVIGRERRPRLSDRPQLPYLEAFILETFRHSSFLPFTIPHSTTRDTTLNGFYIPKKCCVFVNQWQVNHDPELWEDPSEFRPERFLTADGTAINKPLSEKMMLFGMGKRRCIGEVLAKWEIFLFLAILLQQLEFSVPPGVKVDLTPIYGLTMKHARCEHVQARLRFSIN
# Procedure, shortened: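 Inhibition was calculated relative to 57 uM furafylline (full inhibition). The reaction used human CYP1A2 at 20nM with Luciferin-ME at its Km, 100uM, driven by an NADPH-regenerating system for 60 min at room temperature.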
# [4] = NFAT Signaling Pathway (AID 444); settings: Jurkat NFAT-bla M1, carbachol, beta-lactamase ratio, 5 h; at 7.69 µM (top of the series) unless noted;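 further: carbachol stimulus at about its EC50 of 1 µM final; on the % scale 0 is the no-effect control and ±100 the full control effect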
# Procedure, shortened: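 Read-out: CCF4 FRET ratio (460 nm/530 nm) after 1 h RT dye loading, used for %activity and AC50 from titration series. Cells: Jurkat NFAT-β-lactamase/M1 line, treated with compound plus 1 uM carbachol for 5 h, 37 °C.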
# [5] = Stat Signaling Pathway (AID 446); settings: ME-180 SIE beta-lactamase reporter, IL-6 stimulated, 5 h; at 7.69 µM (top of the series) unless noted;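 further: ME-180 cervical cancer cells given 40 pM IL-6 alongside compound; SIE-controlled beta-lactamase reporter measured as 460/530 nm FRET emission ratio; on the % scale 0 is the no-effect control and ±100 the full control effect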
# Procedure, shortened: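 Screening format detects activators and inhibitors alike: ME-180 SIE-bla cells stimulated at 40 pM IL-6 for 5 hrs with compound, then dual-emission beta-lactamase read at 405 nm excitation.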
# [6] = biological target: Glucocorticoid receptor (Homo sapiens) (UniProt P04150); test: GR-GFP Redistribution (AID 450;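 active means compounds whose dose series gives a full or clear partial fitted curve of increased nuclear translocation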; further: potency means the concentration at half of the fitted maximal effect); settings: U2OS GR-GFP nuclear translocation, laser cytometry, 2 h
# Chain of Glucocorticoid receptor (Homo sapiens) (P04150 whole entry, looked up, the tested form may be a part): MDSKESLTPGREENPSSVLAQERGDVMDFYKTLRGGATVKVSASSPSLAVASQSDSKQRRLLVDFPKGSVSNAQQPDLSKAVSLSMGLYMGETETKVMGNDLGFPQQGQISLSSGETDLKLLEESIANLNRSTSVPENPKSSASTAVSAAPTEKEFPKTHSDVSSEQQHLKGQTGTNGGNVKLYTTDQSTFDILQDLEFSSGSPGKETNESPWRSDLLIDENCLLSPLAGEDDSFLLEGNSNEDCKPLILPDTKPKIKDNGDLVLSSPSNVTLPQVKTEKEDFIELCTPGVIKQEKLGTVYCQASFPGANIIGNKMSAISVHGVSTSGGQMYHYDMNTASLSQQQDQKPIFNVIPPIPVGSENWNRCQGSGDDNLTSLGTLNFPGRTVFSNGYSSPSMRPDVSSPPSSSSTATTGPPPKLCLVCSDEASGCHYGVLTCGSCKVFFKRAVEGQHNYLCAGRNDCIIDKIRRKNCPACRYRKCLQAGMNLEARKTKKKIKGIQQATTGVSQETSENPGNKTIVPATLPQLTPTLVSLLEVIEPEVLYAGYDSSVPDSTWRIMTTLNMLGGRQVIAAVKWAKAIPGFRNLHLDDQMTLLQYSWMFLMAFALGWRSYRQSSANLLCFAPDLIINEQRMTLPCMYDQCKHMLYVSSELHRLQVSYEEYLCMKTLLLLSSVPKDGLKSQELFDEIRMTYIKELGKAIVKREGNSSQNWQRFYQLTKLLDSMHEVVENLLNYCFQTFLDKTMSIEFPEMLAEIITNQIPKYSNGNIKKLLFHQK
# [7] = biological target: Mitogen-activated protein kinase 10 (Mus musculus) (UniProt Q61831); test: JNK3 AlphaScreen Assay (AID 530); settings: JNK3 lysate, c-Jun phosphorylation; series mostly up to 11.4 µM;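 further: kinase came from lysate of stimulated human HepG2 cells; signal reports phosphorylation of biotinylated GST-cJun 1-79 at Ser73 with 10 µM ATP; on the % scale 0 is the no-effect control and ±100 the full control effect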
# Procedure, shortened: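 Room-temperature AlphaScreen kinase assay; pre-activated HepG2 lysate as JNK3 source, biotin-GST-cJun(1-79) substrate, 10 uM ATP, compound 15 min preincubation.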
# [8] = biological target: 3',5'-cyclic-AMP phosphodiesterase 4B (Homo sapiens) (UniProt Q07343); test: qHTS Assay for Inhibitors of PDE-IV (AID 607; active means well fitted activation curve with a large enough effect in the main read-out, with a control signal flat, not every such curve was filed as active; further: % of control where 0% means no effect); settings: HEK293 ACTOne CNG channel cells, membrane potential fluorescence; series mostly up to 22.9 µM
# Chain of 3',5'-cyclic-AMP phosphodiesterase 4B (Homo sapiens) (Q07343 whole entry, looked up): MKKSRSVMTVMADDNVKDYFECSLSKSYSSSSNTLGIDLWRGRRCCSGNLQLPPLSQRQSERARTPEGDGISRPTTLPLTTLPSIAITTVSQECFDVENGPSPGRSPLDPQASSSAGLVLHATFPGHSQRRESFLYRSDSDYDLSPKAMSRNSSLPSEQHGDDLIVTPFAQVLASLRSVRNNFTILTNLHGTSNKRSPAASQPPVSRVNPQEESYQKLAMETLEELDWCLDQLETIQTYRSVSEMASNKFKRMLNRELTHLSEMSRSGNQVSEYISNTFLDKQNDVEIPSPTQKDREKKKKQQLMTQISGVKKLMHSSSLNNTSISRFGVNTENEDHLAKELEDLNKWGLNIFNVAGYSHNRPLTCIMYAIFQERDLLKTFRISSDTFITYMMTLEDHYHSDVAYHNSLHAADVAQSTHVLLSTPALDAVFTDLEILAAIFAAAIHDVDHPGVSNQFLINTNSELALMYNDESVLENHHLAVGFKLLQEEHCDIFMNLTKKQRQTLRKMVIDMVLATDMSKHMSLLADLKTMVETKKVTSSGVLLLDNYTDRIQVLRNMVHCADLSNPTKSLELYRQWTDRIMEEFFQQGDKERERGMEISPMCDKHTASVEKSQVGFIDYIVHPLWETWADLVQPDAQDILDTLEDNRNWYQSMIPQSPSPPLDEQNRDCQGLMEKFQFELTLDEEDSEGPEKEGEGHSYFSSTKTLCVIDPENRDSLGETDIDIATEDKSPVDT
# Procedure, shortened: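 The readout is membrane depolarisation from a cAMP-sensing CNG channel, detected with a potential dye at ex 535/em 590. Cells were HEK293-derived (endogenous PDE-IV) at 1000 cells/well, titrated up to 22.9 uM final.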
# [9] = biological target: Cytochrome P450 2C9 (Homo sapiens) (UniProt P11712); test: qHTS Assay for Inhibitors and Substrates of Cytochrome P450 2C9 (AID 883; active means well fitted curve in the direction sought with a large enough effect; an effect the other way counts as inactive or inconclusive; further: potency means the concentration at half of the fitted maximal effect; nearly all actives have a fitted effect of over 60% in size); settings: recombinant CYP2C9, luciferin-H luminescence, 60 min; series mostly up to 11.4 µM
# Procedure, shortened: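 Luminescent read-out of deoxyluciferin hydroxylation, normalized to 57uM sulphaphenazole (AC100). Reaction: 10nM enzyme, 100uM Luciferin-H (equal to KM), 25mM KPO4, 10 min compound preincubation, then 60 min with NADPH regeneration, both at 37C.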
# [10] = biological target: Cytochrome P450 3A4 (Homo sapiens) (UniProt P08684); test: qHTS Assay for Activators of Cytochrome P450 3A4 (AID 885; active means well fitted curve in the direction sought with a large enough effect; an effect the other way counts as inactive or inconclusive; further: nearly all actives have a fitted effect of over 65% in size); settings: recombinant CYP3A4, Luciferin-PPXE luminescence, 60 min; series mostly up to 11.4 µM
# Chain of Cytochrome P450 3A4 (Homo sapiens) (P08684 whole entry, looked up): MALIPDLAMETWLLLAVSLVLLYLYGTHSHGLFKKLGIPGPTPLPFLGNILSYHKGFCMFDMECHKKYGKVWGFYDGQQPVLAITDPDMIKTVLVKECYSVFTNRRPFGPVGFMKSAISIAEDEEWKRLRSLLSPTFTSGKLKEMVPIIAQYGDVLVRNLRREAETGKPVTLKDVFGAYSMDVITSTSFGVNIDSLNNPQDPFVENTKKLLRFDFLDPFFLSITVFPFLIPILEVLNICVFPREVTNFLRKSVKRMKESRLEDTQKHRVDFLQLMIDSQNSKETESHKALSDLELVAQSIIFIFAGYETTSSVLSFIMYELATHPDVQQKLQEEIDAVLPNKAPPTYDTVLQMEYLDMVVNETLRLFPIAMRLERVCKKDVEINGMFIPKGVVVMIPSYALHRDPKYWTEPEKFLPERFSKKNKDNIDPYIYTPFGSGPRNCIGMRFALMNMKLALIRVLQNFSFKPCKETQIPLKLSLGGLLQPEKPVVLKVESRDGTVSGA
# Procedure, shortened: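 Steps: enzyme/substrate mix dispensed; compound added, 10 min RT; NADPH regeneration solution added, 60 min RT; luciferin detection buffer stops reaction; 20 min later luminescence measured.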
# [11] = biological target: Cytochrome P450 2D6 (Homo sapiens) (UniProt P10635); test: qHTS Assay for Inhibitors and Substrates of Cytochrome P450 2D6 (AID 891; active means well fitted curve in the direction sought with a large enough effect; an effect the other way counts as inactive or inconclusive; further: potency means the concentration at half of the fitted maximal effect; nearly all actives have a fitted effect of over 60% in size); settings: recombinant CYP2D6, luciferin-ME EGE luminescence; series mostly up to 11.4 µM
# Chain of Cytochrome P450 2D6 (Homo sapiens) (P10635 whole entry, looked up): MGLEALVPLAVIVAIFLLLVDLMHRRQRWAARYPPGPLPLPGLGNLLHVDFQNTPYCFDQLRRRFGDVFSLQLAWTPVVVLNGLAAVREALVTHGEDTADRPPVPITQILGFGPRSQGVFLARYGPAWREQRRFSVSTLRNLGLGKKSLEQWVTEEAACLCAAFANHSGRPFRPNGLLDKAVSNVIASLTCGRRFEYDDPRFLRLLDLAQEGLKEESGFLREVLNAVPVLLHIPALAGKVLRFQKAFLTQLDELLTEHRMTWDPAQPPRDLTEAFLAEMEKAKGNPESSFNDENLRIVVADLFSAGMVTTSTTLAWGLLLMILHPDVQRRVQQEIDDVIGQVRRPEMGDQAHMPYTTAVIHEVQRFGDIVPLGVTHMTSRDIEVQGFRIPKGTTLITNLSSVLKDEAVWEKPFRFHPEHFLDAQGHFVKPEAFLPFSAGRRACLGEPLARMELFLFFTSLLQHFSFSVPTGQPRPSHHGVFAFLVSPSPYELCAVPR
# Procedure, shortened: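 Human CYP2D6 (5 nM) with 30 uM Luciferin-ME EGE (at Km) in 100 mM KPO4, compound preincubated 10 min, then NADPH regeneration system for 60 min at room temperature. Luciferin read by luminescence; normalized to 1.43 uM quinidine.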
# [12] = biological target: Glucocorticoid receptor (Homo sapiens) (UniProt P04150); test: GR-EFC Redistribution (AID 451; calls by dose curve; further: potency means the concentration at half of the fitted maximal effect); settings: CHO-K1 GR-EFC translocation, beta-gal luminescence, 2 h
# Procedure, shortened: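 Translocation of GR-ED fusion to nuclear EA restores b-gal, read by luminescence after 1 h room-temperature detection. Engineered CHO-K1 biosensor cells, 1,000/well, exposed 2 h at 37 C to titrations up to 46 uM final.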
# [13] = biological target: Cytochrome P450 2C19 (Homo sapiens) (UniProt P33261); test: qHTS Assay for Inhibitors and Substrates of Cytochrome P450 2C19 (AID 899; active means well fitted curve in the direction sought with a large enough effect; an effect the other way counts as inactive or inconclusive; further: on the % scale 0 is the no-effect control and ±100 the full control effect; nearly all actives have a fitted effect of over 60% in size); settings: recombinant CYP2C19, luciferin-H EGE luminescence; series mostly up to 11.4 µM
# Chain of Cytochrome P450 2C19 (Homo sapiens) (P33261 whole entry, looked up): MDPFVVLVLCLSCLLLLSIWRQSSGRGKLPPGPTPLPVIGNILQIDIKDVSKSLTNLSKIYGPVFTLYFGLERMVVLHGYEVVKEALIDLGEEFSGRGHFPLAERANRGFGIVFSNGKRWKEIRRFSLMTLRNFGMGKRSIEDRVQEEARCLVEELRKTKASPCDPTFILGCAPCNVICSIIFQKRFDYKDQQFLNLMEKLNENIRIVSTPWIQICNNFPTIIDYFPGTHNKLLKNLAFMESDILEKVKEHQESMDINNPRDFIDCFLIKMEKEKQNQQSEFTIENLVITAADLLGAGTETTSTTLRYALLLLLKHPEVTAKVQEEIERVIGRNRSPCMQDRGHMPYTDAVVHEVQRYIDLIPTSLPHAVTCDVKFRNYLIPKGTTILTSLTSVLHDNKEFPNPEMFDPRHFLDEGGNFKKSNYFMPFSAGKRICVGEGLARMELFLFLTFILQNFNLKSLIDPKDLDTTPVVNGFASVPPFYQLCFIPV
# Procedure, shortened: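 Luminescence readout of luciferin formed from 10uM Luciferin-H EGE (KM level) by 5 nM CYP2C19 in 50mM KPO4. 60 min NADPH-driven reaction at 37C after 10 min compound preincubation; data scaled to 57uM ketoconazole inhibition.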
# [14] = biological target: Cytochrome P450 3A4 (Homo sapiens) (UniProt P08684); test: qHTS Assay for Inhibitors and Substrates of Cytochrome P450 3A4 (AID 884; active means well fitted curve in the direction sought with a large enough effect; an effect the other way counts as inactive or inconclusive; further: on the % scale 0 is the no-effect control and ±100 the full control effect; nearly all actives have a fitted effect of over 50% in size); settings: recombinant CYP3A4, Luciferin-PPXE luminescence; series mostly up to 57.1 µM
# Procedure, shortened: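 20 nM human CYP3A4 with 25 uM Luciferin-PPXE (at KM) in 200 mM KPO4, preincubated 10 min with compound; NADPH regeneration started a 60 min RT reaction. Luciferin detected by luminescence, normalized to 57 uM ketoconazole as full inhibition.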
# [15] = biological target: ATP-dependent 6-phosphofructokinase (Trypanosoma brucei brucei) (UniProt O15648); test: qHTS Assay to Find Inhibitors of T. brucei phosphofructokinase: hit validation (AID 492961; active means well fitted curve in the direction sought with a large enough effect; an effect the other way counts as inactive or inconclusive); settings: T. brucei PFK, ADP-Glo luminescence; series mostly up to 51.4 µM
# Chain of ATP-dependent 6-phosphofructokinase (Trypanosoma brucei brucei) (O15648 whole entry, looked up): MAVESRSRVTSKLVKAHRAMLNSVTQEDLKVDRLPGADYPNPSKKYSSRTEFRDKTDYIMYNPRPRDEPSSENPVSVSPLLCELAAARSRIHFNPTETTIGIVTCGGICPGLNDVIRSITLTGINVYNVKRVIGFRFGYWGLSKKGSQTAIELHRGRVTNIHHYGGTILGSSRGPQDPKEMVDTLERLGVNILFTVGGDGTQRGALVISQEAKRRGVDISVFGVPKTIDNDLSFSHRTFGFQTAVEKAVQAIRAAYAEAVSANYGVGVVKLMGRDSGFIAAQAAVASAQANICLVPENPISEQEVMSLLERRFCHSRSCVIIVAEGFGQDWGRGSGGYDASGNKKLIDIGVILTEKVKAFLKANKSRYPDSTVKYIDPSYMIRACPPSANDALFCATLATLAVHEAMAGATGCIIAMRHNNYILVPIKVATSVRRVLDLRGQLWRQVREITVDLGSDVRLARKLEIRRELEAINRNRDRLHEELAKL
# Procedure, shortened: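 ADP-Glo luminescence read-out of ADP formed by 1.25 nM PFK from 0.1 mM ATP and 0.5 mM F6P (TEA pH 8.0, 45 min, RT). Compounds titrated; activity normalized to no-enzyme and full-enzyme controls.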
# [16] = qHTS profiling for inhibitors of Plasmodium falciparum proliferation (AID 504749; active means well fitted curve in the direction sought with a large enough effect; an effect the other way counts as inactive or inconclusive;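 further: 0% = DMSO vehicle and full inhibition = artemisinin control; nearly all actives have a fitted effect of over 60% in size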); settings: P. falciparum in erythrocytes, SYBR Green DNA, 72 h, at 28.7 µM (top of the series)
# Procedure, shortened: (§1)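 Three-day growth assay of blood-stage parasites in erythrocytes (0.3% parasitemia, 2.5% hematocrit) at 37 C, 5% CO2, quantified by SYBR Green DNA staining after overnight detergent lysis.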
# CP192 = test: as above; settings: P. falciparum in erythrocytes, SYBR Green DNA, 72 h; series mostly up to 28.7 µM
# Procedure, shortened: as §1
# CP203 = test: as above; settings: P. falciparum in erythrocytes, SYBR Green DNA, 72 h; series mostly up to 28.7 µM
# Procedure, shortened: as §1
# W2 = test: as above; settings: P. falciparum in erythrocytes, SYBR Green DNA, 72 h; series mostly up to 28.7 µM
# Procedure, shortened: as §1
structure (smiles),measurement,setting,value
O=C(O)c1c(Cl)c(Cl)c(Cl)c(Cl)c1C(=O)Nc1ccc2cn[nH]c2c1,Potency,[1],> 11.4 µM
same,"activity change, negative = inhibition",[2],1.63%
same,Potency,[3],0.2 µM (active)
same,"activity change, negative = inhibition",[4],4.49%
same,"activity, negative = inhibition",[5],20.7%
same,Potency,[6],> 46 µM
same,Potency,[7],inactive
same,Potency,[8],inactive
same,Potency,[9],0.0794 µM (active)
same,Potency,[10],inactive
C/C(=N/O)c1ccc2cc(Br)c3ccccc3c2c1,Potency,[1],> 11.4 µM
same,"activity change, negative = inhibition",[2],15%
same,"activity change, negative = inhibition",[3],-13.6% [at 2.29 µM]
same,"activity change, negative = inhibition",[4],1.9%
same,"activity, negative = inhibition",[5],-6.91%
same,Potency,[6],> 46 µM
same,Potency,[7],inactive
same,Potency,[8],inactive
same,Potency,[11],0.0251 µM (active)
N=C(N)c1ccc(-c2ccc(-c3ccc(C(=N)N)cc3)o2)cc1,Potency,[1],> 11.4 µM
same,"activity change, negative = inhibition",[2],7.04%
same,Potency,[3],inactive
same,"activity change, negative = inhibition",[4],7.72%
same,"activity, negative = inhibition",[5],10.3%
same,Potency,[12],> 9.22 µM
same,Potency,[7],inactive
same,Potency,[8],inactive
c1ccc2c(CN3CCN(Cc4c[nH]c5ccccc45)CC3)c[nH]c2c1,Potency,[1],> 11.4 µM
same,"activity change, negative = inhibition",[2],-5.4%
same,"activity change, negative = inhibition",[3],-18.1% [at 2.29 µM]
same,"activity change, negative = inhibition",[4],5.24%
same,"activity, negative = inhibition",[5],5.49%
same,Potency,[12],> 9.22 µM
same,Potency,[7],inactive
same,Potency,[8],inactive
same,Potency,[11],2.51 µM (active)
CN(C)CCN(c1ccccn1)c1ccccn1,Potency,[1],> 11.4 µM
same,"activity change, negative = inhibition",[2],11.2%
same,Potency,[3],inactive
same,"activity change, negative = inhibition",[4],7.47%
same,"activity, negative = inhibition",[5],11.4%
same,Potency,[12],> 9.22 µM
same,Potency,[7],inactive
same,Potency,[8],inactive
same,Potency,[13],inactive
O=C(NNS(=O)(=O)c1ccccc1)c1cccnc1,Potency,[1],> 11.4 µM
same,"activity change, negative = inhibition",[2],16.3%
same,"activity change, negative = inhibition",[3],2.2% [at 2.29 µM]
same,"activity change, negative = inhibition",[4],7.27%
same,"activity, negative = inhibition",[5],2.24%
same,Potency,[12],> 9.22 µM
same,Potency,[7],inactive
same,Potency,[8],inactive
same,Potency,[10],inactive
N[C@@H](Cc1ccccc1)C(=O)O,Potency,[1],> 11.4 µM
same,"activity change, negative = inhibition",[2],3.61%
same,Potency,[3],inactive
same,"activity change, negative = inhibition",[4],14.5%
same,"activity, negative = inhibition",[5],12.6%
same,Potency,[7],inactive
same,Potency,[8],inactive
same,Potency,[14],inactive
same,outcome,[15],inactive
same,"activity, negative = inhibition",[16]; parasite line A,4.49%
same,"activity, negative = inhibition",[16]; parasite line B,-0.635%
same,Potency,CP192,inactive
same,Potency,CP203,inactive
same,Potency,W2,inactive
